Data reported in PubChem BioAssay (NCATS).
Several values for one entry are separate records, joined by “and”; a condition that tells them apart may be missing. Equal entries are not always repeated. Results filed as inconclusive are left out. A structure can be active in one record and inactive in another. Activity calls are given as the source filed them. Unless noted, calls come from the whole dose curve; as a rule, active = well fitted curve in the direction sought with a large enough effect; inconclusive = small, poorly fitted or top-dose-only effect, or another doubt; inactive = no such curve, though single readings can be large; an effect the other way counts as inactive or inconclusive.

Experiments:
[1] = biological target: Calcium and integrin-binding protein 1 (Homo sapiens) (UniProt Q99828); experiment: Primary qHTS for Identification of Calcium Integrin Binding Protein 1 (CIB1) Competitor (AID 1508620);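 for activity change, negative = inhibition: GST tagged CIB1 binding a fluorescein labelled alphaIIb integrin peptide tracer; top concentration of the series differs between compounds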
Method in brief: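 Fluorescence polarization competition: CIB1-GST (1 uM final) preincubated with compound 15 min at room temperature, then FITC-labeled alphaIIb peptide (100 nM final) added for another 15 min. Polarization read at Ex 480/Em 540.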

[2] = biological target: Cytochrome P450 2D6 (Homo sapiens) (UniProt P10635); experiment: Cytochrome P450 family 2 subfamily D member 6 (CYP2D6) small molecule antagonists: luciferase biochemical (cell-free) qHTS assay (AID 1645840; active = well fitted curve in the direction sought with a large enough effect in the repeat runs; an effect the other way counts as inactive or inconclusive; note: nearly all actives have a fitted effect of over 55% in size; for activity change, negative = inhibition: series mostly up to about 57 µM)
Method in brief: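 P450-Glo CYP2D6 system: proluciferin substrate converted by enzyme to luciferin, read by luminescence proportional to activity. Enzyme-substrate mix with compound 10 min at room temperature, then NADPH regeneration 1 h before detection reagent.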

[3] = biological target: Cytochrome P450 2C9 (Homo sapiens) (UniProt P11712); experiment: Cytochrome P450 family 2 subfamily C member 9 (CYP2C9) small molecule antagonists: luciferase biochemical (cell-free) qHTS assay (AID 1645842; active = well fitted curve in the direction sought with a large enough effect in the repeat runs; an effect the other way counts as inactive or inconclusive; note: nearly all actives have a fitted effect of over 55% in size; for activity change, negative = inhibition: series mostly up to about 57 µM)
Method in brief: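 P450-Glo CYP2C9 system: proluciferin substrate with enzyme in mix containing 0.4% BSA, 10 min at room temperature, then NADPH regeneration solution added and incubated 1 h at 37C. Detection reagent stopped reaction; luminescence read after 20 min as RLU.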

[4] = Primary qHTS for inhibitors of nuclear receptor binding SET domain protein 2 (NSD2) in an isogenic RCH-ACV NSD2 p.E1099K mutant (9B) (AID 1645876); note: nearly all actives have a fitted effect of over 70% in size
[5] = Primary qHTS for inhibitors of nuclear receptor binding SET domain protein 2 (NSD2) in an RCH-ACV wild type WT cells (2C) (AID 1645877); note: nearly all actives have a fitted effect of over 70% in size
% is set by controls: 0 for no effect and ±100 for the full control effect; potency is the fitted concentration of half-maximal effect.

Chain of Cytochrome P450 2D6 (Homo sapiens) (P10635 whole entry, looked up): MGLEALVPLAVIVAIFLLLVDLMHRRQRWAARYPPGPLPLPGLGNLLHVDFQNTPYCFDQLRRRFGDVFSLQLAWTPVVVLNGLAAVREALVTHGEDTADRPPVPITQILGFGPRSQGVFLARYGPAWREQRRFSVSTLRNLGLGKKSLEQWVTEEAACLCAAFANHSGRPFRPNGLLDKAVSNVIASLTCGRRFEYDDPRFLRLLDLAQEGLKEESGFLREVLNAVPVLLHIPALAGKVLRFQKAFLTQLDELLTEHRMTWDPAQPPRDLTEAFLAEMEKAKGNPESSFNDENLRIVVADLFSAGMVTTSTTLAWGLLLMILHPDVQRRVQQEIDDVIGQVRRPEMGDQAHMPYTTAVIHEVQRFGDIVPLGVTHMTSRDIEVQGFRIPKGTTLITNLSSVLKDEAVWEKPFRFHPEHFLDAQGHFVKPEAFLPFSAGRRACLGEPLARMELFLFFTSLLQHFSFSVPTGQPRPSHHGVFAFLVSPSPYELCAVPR
Chain of Calcium and integrin-binding protein 1 (Homo sapiens) (Q99828 whole entry, looked up): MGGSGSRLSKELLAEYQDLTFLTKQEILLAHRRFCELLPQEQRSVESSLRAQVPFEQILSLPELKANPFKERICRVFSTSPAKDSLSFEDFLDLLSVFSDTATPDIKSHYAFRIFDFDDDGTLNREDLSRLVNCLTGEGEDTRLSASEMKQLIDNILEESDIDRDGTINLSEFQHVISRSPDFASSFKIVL
Chain of Cytochrome P450 2C9 (Homo sapiens) (P11712 whole entry, looked up): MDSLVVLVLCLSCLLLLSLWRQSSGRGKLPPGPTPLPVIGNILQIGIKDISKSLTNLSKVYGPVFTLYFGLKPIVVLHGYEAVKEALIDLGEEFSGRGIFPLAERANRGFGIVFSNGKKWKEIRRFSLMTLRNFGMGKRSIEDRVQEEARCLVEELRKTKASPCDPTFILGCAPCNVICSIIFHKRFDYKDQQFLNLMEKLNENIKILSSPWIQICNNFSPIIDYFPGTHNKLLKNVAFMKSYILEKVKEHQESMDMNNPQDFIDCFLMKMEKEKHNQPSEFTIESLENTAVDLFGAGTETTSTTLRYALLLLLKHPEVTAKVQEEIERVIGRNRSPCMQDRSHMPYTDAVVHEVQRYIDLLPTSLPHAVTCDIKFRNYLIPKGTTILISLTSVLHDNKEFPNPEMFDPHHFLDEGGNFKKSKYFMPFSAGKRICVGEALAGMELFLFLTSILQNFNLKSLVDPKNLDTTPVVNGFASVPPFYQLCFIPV

Question: What does the source list for COc1ccc(-c2cnc3c(-c4cccc5ncccc45)cnn3c2)cc1?
Answer: Potency [1]: inactive; Potency [2]: inactive; Potency [3]: 12 µM (active); Potency [4]: inactive; Potency [5]: inactive

Question: With C[C@@H](NC(=O)C(=O)c1c[nH]c2ccc([N+](=O)[O-])cc12)c1ccccc1 as the compound, how does the Potency [1] read?
Answer: The Potency was “inactive”.

Question: And the Potency [2]?
Answer: The Potency was “inactive”.

Question: And the Potency [3]?
Answer: Its Potency is “inactive”.

Question: What about the Potency [4] of the same compound?
Answer: The Potency was “inactive”.

Question: What about the Potency [5] of the same compound?
Answer: The Potency was “inactive”.

Question: What does the source list for COc1cc2c(cc1-c1c(C)noc1C)ncc1[nH]c(=O)n(C(C)c3ccccn3)c12 (stereo not given)?
Answer: Potency [1]: inactive; Potency [2]: inactive; Potency [3]: 5.35 µM (active); Potency [4]: 0.325 µM (active); Potency [5]: 0.325 µM (active)

Question: For CCOC(=O)N1CCC(N2CCC[C@@H](NC(=O)c3ccccc3C)C2)CC1, which Potency [1] is on record?
Answer: Its Potency is “inactive”.

Question: And the Potency [2]?
Answer: Its Potency is 16.9 µM (active).

Question: And the Potency [3]?
Answer: The Potency was “inactive”.

Question: And the Potency [4]?
Answer: Its Potency is “inactive”.

Question: And the Potency [5]?
Answer: Its Potency is “inactive”.

Question: With CCCC(Nc1nc(-c2ccc(NC(=O)NCC)c(OC)c2)ncc1C)c1cccnc1 (stereo not given) as the compound, how does the Potency [1] read?
Answer: Its Potency is “inactive”.

Question: And the Potency [2]?
Answer: The Potency was 5.35 µM (active).

Question: What about the Potency [3] of the same compound?
Answer: Its Potency is 0.239 µM (active).

Question: And the Potency [4]?
Answer: The Potency was 0.183 µM (active).

Question: What about the Potency [5] of the same compound?
Answer: The Potency was 0.115 µM (active).

Question: With Cn1ncc(Cl)c1-c1cc(C(=O)NC(CN)Cc2ccc(F)c(F)c2)oc1Cl (stereo not given) as the compound, how does the Potency [1] read?
Answer: The Potency was “inactive”.

Question: What about the Potency [2] of the same compound?
Answer: The Potency was 12 µM (active) and 13.5 µM (active).

Question: What about the Potency [3] of the same compound?
Answer: The Potency was 8.49 µM (active).

Question: And the Potency [4]?
Answer: Its Potency is 728 nM (active) and 833 nM (active).

Question: What about the Potency [5] of the same compound?
Answer: Its Potency is 817 nM (active) and 742 nM (active).

Question: What does the source list for C[C@H](Oc1cc(-n2cnc3ccc(CN4CCN(C)CC4)cc32)sc1C(N)=O)c1ccccc1C(F)(F)F?
Answer: Potency [1]: inactive; Potency [2]: 21.3 µM (active); Potency [3]: 6.74 µM (active); Potency [4]: 1.15 µM (active); Potency [5]: 1.29 µM (active)

Question: Which Potency [1] does the source give for Cc1cc(F)ccc1[C@H]1C[C@@H](N2CCN3C(=O)CC[C@H]3C2)CCN1C(=O)N(C)[C@H](C)c1cc(C(F)(F)F)cc(C(F)(F)F)c1 here?
Answer: The Potency was “inactive”.

Question: What about the Potency [2] of the same compound?
Answer: The Potency was 13.5 µM (active).

Question: And the Potency [3]?
Answer: Its Potency is 10.7 µM (active).

Question: What about the Potency [4] of the same compound?
Answer: The Potency was 23 µM (active).

Question: And the Potency [5]?
Answer: Its Potency is 14.5 µM (active).

Question: What does the source list for CC(C)(O)C(=O)N1CCN(c2ccc(C(F)(F)F)c(C3=C(c4c[nH]c5ccccc45)C(=O)NC3=O)c2)CC1?
Answer: Potency [1]: inactive; Potency [2]: 21.3 µM (active); Potency [3]: 3.79 µM (active); Potency [4]: 1.15 µM (active); Potency [5]: 1.03 µM (active)

Question: With COC1CCN(C(=O)c2cc(Cc3n[nH]c(=O)c4ccccc34)ccc2F)CC1 as the compound, how does the Potency [1] read?
Answer: Its Potency is “inactive”.

Question: What about the Potency [2] of the same compound?
Answer: Its Potency is “inactive”.

Question: What about the Potency [3] of the same compound?
Answer: Its Potency is 23.9 µM (active).

Question: What about the Potency [4] of the same compound?
Answer: Its Potency is 13.2 µM (active).

Question: What about the Potency [5] of the same compound?
Answer: Its Potency is 8.33 µM (active).

Question: With COc1cc2nc(C3CC3)nc(N3CCN(c4ccccc4OC)CC3)c2cc1OC as the compound, how does the Potency [1] read?
Answer: Its Potency is “inactive”.

Question: And the Potency [2]?
Answer: Its Potency is 21.3 µM (active).

Question: What about the Potency [3] of the same compound?
Answer: The Potency was 13.5 µM (active).

Question: And the Potency [4]?
Answer: Its Potency is 16.3 µM (active).

Question: And the Potency [5]?
Answer: The Potency was 12.9 µM (active).

Question: Which Potency [1] does the source give for CC(C)(C)c1ccc(-c2nc3c(N4CCN(Cc5ccc6nccnc6c5)CC4)cccc3[nH]2)cc1 here?
Answer: The Potency was “inactive”.

Question: What about the Potency [2] of the same compound?
Answer: The Potency was “inactive”.

Question: And the Potency [3]?
Answer: The Potency was 2.13 µM (active).

Question: What about the Potency [4] of the same compound?
Answer: The Potency was 9.16 µM (active).

Question: And the Potency [5]?
Answer: The Potency was 11.5 µM (active).

Question: Which results are given for CCOc1nc(NC(=O)Cc2cc(OC)ccc2OC)cc(N)c1C#N?
Answer: Potency [1]: inactive; Potency [2]: inactive; Potency [3]: 0.301 µM (active); Potency [4]: inactive; Potency [5]: inactive

Question: Which Potency [1] does the source give for O=S(=O)(NCc1cccc2ccccc12)c1cc(Cl)c(Oc2cccc(N3CCNCC3)c2)s1 here?
Answer: Its Potency is “inactive”.

Question: And the Potency [2]?
Answer: Its Potency is 8.49 µM (active).

Question: And the Potency [3]?
Answer: Its Potency is 1.69 µM (active).

Question: And the Potency [4]?
Answer: Its Potency is 7.28 µM (active).

Question: What about the Potency [5] of the same compound?
Answer: The Potency was 5.78 µM (active).

Question: What does the source list for Nc1nc2c(cnn2CCCc2ccc(O)cc2)c2nc(-c3ccco3)nn12?
Answer: Potency [1]: inactive; Potency [2]: inactive; Potency [3]: 3.01 µM (active); Potency [4]: inactive; Potency [5]: inactive

Question: For CN(C)C(=O)Nc1cccc(-c2ccc(N(C)C)cc2)c1, which Potency [1] is on record?
Answer: Its Potency is “inactive”.

Question: What about the Potency [2] of the same compound?
Answer: Its Potency is 21.3 µM (active).

Question: What about the Potency [3] of the same compound?
Answer: The Potency was 23.9 µM (active).

Question: What about the Potency [4] of the same compound?
Answer: Its Potency is “inactive”.

Question: What about the Potency [5] of the same compound?
Answer: Its Potency is “inactive”.

Question: For CNC1CN(c2ccc3c(=O)c(C(=O)O)cn(-c4nccs4)c3n2)CC1OC (stereo not given), which Potency [1] is on record?
Answer: Its Potency is “inactive”.

Question: And the activity change, negative = inhibition [2]?
Answer: Its activity change, negative = inhibition is 16.1% [at 11.5 µM] (inactive).

Question: What about the activity change, negative = inhibition [3] of the same compound?
Answer: The activity change, negative = inhibition was 4.23% [at 11.5 µM] (inactive).

Question: And the Potency [4]?
Answer: The Potency was 0.0836 µM (active).

Question: What about the Potency [5] of the same compound?
Answer: The Potency was 0.0297 µM (active).

Question: Which results are given for COc1cc2ncnc(Nc3cccc(I)c3)c2cc1OC?
Answer: Potency [1]: inactive; Potency [2]: 12 µM (active); Potency [3]: 13.5 µM (active); Potency [4]: 16.3 µM (active); Potency [5]: 14.5 µM (active) and inactive

Question: Which Potency [1] does the source give for O=C(NCc1cccs1)c1cc2nc(-c3ccco3)cc(C(F)(F)Cl)n2n1 here?
Answer: Its Potency is “inactive”.

Question: What about the Potency [2] of the same compound?
Answer: Its Potency is 7.56 µM (active).

Question: And the Potency [3]?
Answer: The Potency was 0.301 µM (active).

Question: What about the Potency [4] of the same compound?
Answer: Its Potency is “inactive”.

Question: And the Potency [5]?
Answer: The Potency was “inactive”.

Question: With CC1=C(C(=O)OC2CCCCC2)C(c2ccc([N+](=O)[O-])cc2)C2=C(CC(C)(C)CC2=O)N1 (stereo not given) as the compound, how does the Potency [1] read?
Answer: Its Potency is 17.8 µM (active).

Question: And the Potency [2]?
Answer: Its Potency is 21.3 µM (active).

Question: What about the Potency [3] of the same compound?
Answer: The Potency was 12 µM (active).

Question: What about the Potency [4] of the same compound?
Answer: Its Potency is “inactive”.

Question: And the Potency [5]?
Answer: The Potency was “inactive”.

Question: What does the source list for COc1ccccc1N1CCN(c2ncnc3n[nH]c(Br)c23)CC1?
Answer: Potency [1]: inactive; Potency [2]: inactive; Potency [3]: 7.56 µM (active); Potency [4]: 23 µM (active); Potency [5]: 16.3 µM (active)

Question: Which results are given for Fc1ccc(N2CCCCC2)c(NC(=S)c2ccncc2)c1?
Answer: Potency [1]: inactive; Potency [2]: 1.69 µM (active); Potency [3]: 6.01 µM (active); Potency [4]: 10.3 µM (active); Potency [5]: 12.9 µM (active)

Question: For COC(=O)c1ccc(N2CCN(C)CC2)c(NC(=O)c2cccc(OC)c2)c1, which Potency [1] is on record?
Answer: The Potency was “inactive”.

Question: What about the Potency [2] of the same compound?
Answer: The Potency was 6.01 µM (active).

Question: What about the Potency [3] of the same compound?
Answer: Its Potency is “inactive”.

Question: And the Potency [4]?
Answer: The Potency was “inactive”.

Question: What about the Potency [5] of the same compound?
Answer: Its Potency is “inactive”.
